Many of the other results were omitted from the sample, so hits are more common in it than they were.
CD40 NFkB inh: CD40 pathway inhibition in BL2 cells | inhibition, % at 10 µM | hit rate 0.94% among 83,000 | BL2 NF-kB luciferase reporter, CD40L-induced, 4 h;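 active = mean inhibition of at least 50% with a set share of replicates also reaching that level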;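 note: 0% = neutral control wells and 100% = IKK inhibitor VII at 50 µM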
Starred values were filed as active, the others as inactive; [ ] = dose if it differs, or a comment.

Results for Cc1ccc(NC(=S)NNC(=S)Nc2ccc(C)cc2)cc1 ?
CD40 NFkB inh: -42.4

What do the screens show for `Cc1ccccc1N1CCN(S(=O)(=O)CC23CCC(C[C@@H]2NC(=O)[C@@H](N)CCS(C)(=O)=O)C3(C)C)CC1` (stereo not given in full)?
CD40 NFkB inh: 4.3[25 µM]

How did CN(C)C(=O)c1ccc(-c2ccc3c(c2)[C@H]2[C@H](CCN2C(=O)C2CCC2)[C@@H](CO)N3C)cc1 do in these assays?
CD40 NFkB inh: 17.3

Results for O=C(COCc1cc(-c2ccc3c(c2)OCO3)on1)N1CCCCC1 ?
CD40 NFkB inh: -68.4

Results for CCC(=O)N1C[C@H]2[C@@H](c3ccccc31)[C@H](CO)N2Cc1ccccc1Cl ?
CD40 NFkB inh: 10.4[25 µM]

Results for C[C@@H]1CCCCO[C@H](CN(C)C(=O)CCC(F)(F)F)[C@@H](C)CN([C@@H](C)CO)C(=O)c2cc(NC(=O)C3CCCCC3)ccc2O1 ?
CD40 NFkB inh: 17.4[25 µM]

What do the screens show for `CO[C@H]1CC[C@H]2CCOc3ccc(C#N)cc3C(=O)N(C)C[C@H](c3ccccc3)CC(=O)N(C)C[C@@H]1O2`?
CD40 NFkB inh: 4.4[25 µM]

What do the screens show for `O=C(C[C@@H]1C=C[C@@H](NC(=O)C2CC2)[C@@H](CO)O1)Nc1ccccc1`?
CD40 NFkB inh: -6.2

How did CC(=O)N(C)C[C@H]1OCc2ccccc2-c2ccccc2C(=O)N([C@H](C)CO)C[C@@H]1C do in these assays?
CD40 NFkB inh: -18.5[25 µM]

How did N#C[C@@H]1[C@@H](c2ccc(C#CC3CCCC3)cc2)[C@H](CO)N1C(=O)Nc1ccc(F)cc1 do in these assays?
CD40 NFkB inh: 21.4

Results for Cc1cc(C(=O)COC(=O)c2ccc(O)cc2)c(C)n1CC1CCCO1 (stereo not given) ?
CD40 NFkB inh: 24.3

How did COC(=O)C12OCC34C(CC5C(C)=C(O)C(=O)CC5(C)C3C(O)C1O)OC(=O)C(OC(=O)C=C(C)C)C24 (stereo not given) do in these assays?
CD40 NFkB inh: 103.1*

Results for O=C1CCCCc2sc(Br)c([N+](=O)[O-])c2N1 ?
CD40 NFkB inh: 100.2*

How did Cc1nc2c(=O)n(C)c(=O)n(C)c2nc1Cl do in these assays?
CD40 NFkB inh: 105.3*

What do the screens show for `CO[C@@H]1CN(C)C(=O)c2cc(NC(=O)Nc3c(C)noc3C)ccc2OC[C@@H](C)N(C(=O)Nc2cccc(Cl)c2)C[C@H]1C`?
CD40 NFkB inh: -2.5

Results for CSc1nsc(SC)c1C(=O)OCC(F)(F)F ?
CD40 NFkB inh: -16.7

What do the screens show for `c1ccc(-c2ccccc2OCCOCCN2CCCCC2)cc1`?
CD40 NFkB inh: 7.0

Results for COc1ccc(C#Cc2ccc3c(c2)[C@H]2[C@H](CCN2Cc2ccncc2)[C@@H](CO)N3)cc1 ?
CD40 NFkB inh: -34.6[25 µM]

How did COc1ccc(N2CCN(C(=O)Cn3c(=O)[nH]c4ccccc4c3=O)CC2)cc1 do in these assays?
CD40 NFkB inh: 28.8*

What do the screens show for `Cc1ccc(C(=O)NCCN(C)C)c(C)c1`?
CD40 NFkB inh: 5.2

What do the screens show for `CC1CC(C)C(=NNC(N)=O)C(C(O)CC2CCC(=O)NC2=O)C1` (stereo not given)?
CD40 NFkB inh: 55.9*

Results for C[C@@H]1CC=CCCNC(=O)[C@@H](Cc2ccccc2)N(C)C(=O)c2ccccc2O1 (mixture of isomers) ?
CD40 NFkB inh: 4.4[25 µM]

Results for COc1ccc(C#Cc2ccc([C@@H]3[C@H](CO)N4CCCCN(C)C[C@@H]34)cc2)cc1 ?
CD40 NFkB inh: -52.3[25 µM]

Results for O=C(C[C@@H]1C[C@H]2c3cc(NC(=O)NC4CCCCC4)ccc3O[C@H]2[C@H](CO)O1)NCC(F)(F)F ?
CD40 NFkB inh: -3.9[25 µM]

How did C[C@@H]1CCCCO[C@@H](CN(C)Cc2ccc(Cl)c(Cl)c2)[C@@H](C)CN([C@@H](C)CO)C(=O)c2cc(NS(=O)(=O)c3cccs3)ccc2O1 do in these assays?
CD40 NFkB inh: 35.5[25 µM]

What do the screens show for `CNS(=O)(=O)c1ccc(C)cc1`?
CD40 NFkB inh: 5.8

How did N#Cc1ccc(-c2cccc(-c3nc(C(=O)O)cc4c3[C@@H](CCO)N(CC3CCOCC3)C4)c2)cc1 do in these assays?
CD40 NFkB inh: 3.8[25 µM]

Results for COCC(=O)N1CC(=O)N2[C@H](CO)[C@@H](c3ccc(C#CC4CC4)cc3)[C@@H]2C1 ?
CD40 NFkB inh: -7.0[25 µM]

Results for CCCNC(=O)N1[C@H](CO)[C@H](c2ccc(C#Cc3cccc(F)c3)cc2)[C@@H]1C#N ?
CD40 NFkB inh: 18.6[25 µM]

Results for c1ccc(CCSc2nccn2-c2ccccc2)cc1 ?
CD40 NFkB inh: active

What do the screens show for `COc1ccc(-c2ccc3c(c2)[C@H]2[C@H](CCN2C(=O)C2CCOCC2)[C@@H](CO)N3C)cc1`?
CD40 NFkB inh: -5.3[25 µM]

Results for COCC(=O)N1[C@H](C#N)[C@H](c2ccc(-c3cccnc3)cc2)[C@@H]1CO ?
CD40 NFkB inh: -0.6[25 µM]

Results for O=C1CSC(c2ccc([N+](=O)[O-])cc2)N1CCN1CCCCC1 (stereo not given) ?
CD40 NFkB inh: 11.8

Results for Cc1nn(C)cc1NC(=O)C[C@@H]1CC[C@@H]2[C@@H](COc3ccc(NC(=O)c4cccc(F)c4)cc3C(=O)N2C)O1 ?
CD40 NFkB inh: -11.1[25 µM]

How did N#C[C@@H]1[C@H](c2ccccc2-c2ccccc2)[C@H](CO)N1C(=O)NC1CCCCC1 do in these assays?
CD40 NFkB inh: 0.9

How did N#C[C@@H]1[C@H](c2ccc(-c3cccc(F)c3)cc2)[C@H](CO)N1C(=O)NC1CCCC1 do in these assays?
CD40 NFkB inh: 22.4[25 µM]

Results for C[C@@H]1CN([C@@H](C)CO)C(=O)c2c(c3ccccc3n2C)-c2ccccc2CO[C@H]1CN(C)C(=O)Nc1cccc(Cl)c1Cl ?
CD40 NFkB inh: 41.3[25 µM]

How did O=C(Nc1ccccc1N1CCCCC1)c1ccc(-c2ccc(Cl)cc2)o1 do in these assays?
CD40 NFkB inh: -2.4

How did CC(C)NC(=O)N(C)C[C@@H]1Oc2ccc(NS(C)(=O)=O)cc2C(=O)N(C)C[C@H]1C do in these assays?
CD40 NFkB inh: 4.5

How did O=C1c2ccccc2-c2c1cccc2C(=O)N1CCOCC1 do in these assays?
CD40 NFkB inh: 11.4

Results for CSc1nsc(SC)c1C(N)=O ?
CD40 NFkB inh: 78.3*

What do the screens show for `COc1ccc(C#Cc2ccc([C@H]3[C@@H](CO)N4CCCCN(C)C[C@@H]34)cc2)cc1`?
CD40 NFkB inh: active[25 µM]

How did COC(=O)Nc1ccc(NC(C)=O)cc1 do in these assays?
CD40 NFkB inh: 3.1

Results for C[C@@H]1CCCCO[C@@H](CN(C)CC2CCCCC2)[C@@H](C)CN([C@@H](C)CO)C(=O)c2cc(NC(=O)Nc3ccc(C(F)(F)F)cc3)ccc2O1 ?
CD40 NFkB inh: 96.9*[25 µM]

What do the screens show for `CC(=O)N1[C@H](C(=O)N[C@@H](C)c2ccccc2)[C@@H](CO)[C@@H]2Cn3c(cccc3=O)[C@@H]21`?
CD40 NFkB inh: 2.3[25 µM]

Results for O=C(NCC1CC1)[C@H]1[C@H](CO)[C@H]2Cn3c(cccc3=O)[C@H]2N1CCC(F)(F)F ?
CD40 NFkB inh: 10.8[25 µM]

What do the screens show for `O=C(C[C@@H]1CC[C@H]2[C@@H](COC[C@H](O)CN2C(=O)Cc2ccccc2)O1)NC1Cc2ccccc2C1`?
CD40 NFkB inh: -5.6[25 µM]

What do the screens show for `CCCNC(=O)[C@@H]1[C@@H](CO)[C@@H]2Cn3c(ccc(-c4ccccc4F)c3=O)[C@@H]2N1C(=O)C1CCC1`?
CD40 NFkB inh: -8.4[25 µM]

Screening data: PubChem BioAssay, Broad Institute
